Test results from ChEMBL document CHEMBL1961873, “Compounds: GSK PKIS; Assays: Nanosyn kinase panel” (2012).

Experiments:
[1] = target: Sphingosine kinase 1 (Homo sapiens) (UniProt Q9NYA1); details: at 1 µM;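 note: mean SPHK1 inhibition value reported from the GSK PKIS kinase panel screen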
[2] = target: T1, Sphingosine kinase 2 (Homo sapiens) (UniProt Q9NRA0); details: at 0.1 µM
T1 sequence (whole entry): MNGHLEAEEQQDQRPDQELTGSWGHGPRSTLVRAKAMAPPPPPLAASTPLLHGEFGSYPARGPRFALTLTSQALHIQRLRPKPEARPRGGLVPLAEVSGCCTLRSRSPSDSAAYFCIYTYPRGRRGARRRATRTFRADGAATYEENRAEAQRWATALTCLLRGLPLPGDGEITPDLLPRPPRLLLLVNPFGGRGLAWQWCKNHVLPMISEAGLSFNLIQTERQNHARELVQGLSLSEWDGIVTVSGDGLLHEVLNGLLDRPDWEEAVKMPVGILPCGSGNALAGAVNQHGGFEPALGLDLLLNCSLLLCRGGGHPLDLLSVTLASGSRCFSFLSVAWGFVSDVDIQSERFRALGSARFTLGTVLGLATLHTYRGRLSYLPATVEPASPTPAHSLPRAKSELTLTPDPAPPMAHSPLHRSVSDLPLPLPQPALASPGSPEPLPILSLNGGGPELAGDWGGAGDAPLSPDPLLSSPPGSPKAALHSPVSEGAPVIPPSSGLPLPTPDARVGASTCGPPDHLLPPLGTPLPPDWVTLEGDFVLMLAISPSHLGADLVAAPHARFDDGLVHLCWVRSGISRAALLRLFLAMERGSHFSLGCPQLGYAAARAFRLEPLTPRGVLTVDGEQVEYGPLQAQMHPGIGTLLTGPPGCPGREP

[3] = target: T1, Sphingosine kinase 2 (Homo sapiens); details: at 1 µM
[4] = target: Casein kinase II subunit alpha (Homo sapiens) (UniProt P68400); details: at 1 µM;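 note: reported value is the mean CK2 inhibition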
[5] = target: T2, Inhibitor of nuclear factor kappa-B kinase subunit alpha (Homo sapiens) (UniProt O15111); details: at 0.1 µM
T2 sequence (whole entry): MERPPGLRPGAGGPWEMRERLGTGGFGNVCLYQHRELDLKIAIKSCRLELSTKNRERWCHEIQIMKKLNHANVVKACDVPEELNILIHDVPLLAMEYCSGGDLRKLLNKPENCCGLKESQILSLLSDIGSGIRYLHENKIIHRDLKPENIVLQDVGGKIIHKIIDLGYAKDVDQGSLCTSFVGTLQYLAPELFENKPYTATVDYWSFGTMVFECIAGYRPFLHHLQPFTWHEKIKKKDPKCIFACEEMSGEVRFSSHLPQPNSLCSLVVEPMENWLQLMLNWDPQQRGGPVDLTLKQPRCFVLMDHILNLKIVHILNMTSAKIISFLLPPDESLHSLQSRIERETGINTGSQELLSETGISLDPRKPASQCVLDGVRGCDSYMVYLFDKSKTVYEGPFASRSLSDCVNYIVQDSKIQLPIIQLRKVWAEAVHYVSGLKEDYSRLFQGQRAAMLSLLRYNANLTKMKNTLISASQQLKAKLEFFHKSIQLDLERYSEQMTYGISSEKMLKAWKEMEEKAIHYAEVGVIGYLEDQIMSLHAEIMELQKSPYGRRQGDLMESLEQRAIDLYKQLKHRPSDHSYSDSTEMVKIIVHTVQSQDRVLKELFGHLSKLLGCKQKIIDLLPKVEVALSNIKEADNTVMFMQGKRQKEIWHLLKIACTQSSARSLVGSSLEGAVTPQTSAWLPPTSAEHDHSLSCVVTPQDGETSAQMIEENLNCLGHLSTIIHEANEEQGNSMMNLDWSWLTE

[6] = target: T2, Inhibitor of nuclear factor kappa-B kinase subunit alpha (Homo sapiens); details: at 1 µM
[7] = target: T3, Inhibitor of nuclear factor kappa-B kinase subunit beta (Homo sapiens) (UniProt O14920); details: at 0.1 µM
T3 sequence (whole entry): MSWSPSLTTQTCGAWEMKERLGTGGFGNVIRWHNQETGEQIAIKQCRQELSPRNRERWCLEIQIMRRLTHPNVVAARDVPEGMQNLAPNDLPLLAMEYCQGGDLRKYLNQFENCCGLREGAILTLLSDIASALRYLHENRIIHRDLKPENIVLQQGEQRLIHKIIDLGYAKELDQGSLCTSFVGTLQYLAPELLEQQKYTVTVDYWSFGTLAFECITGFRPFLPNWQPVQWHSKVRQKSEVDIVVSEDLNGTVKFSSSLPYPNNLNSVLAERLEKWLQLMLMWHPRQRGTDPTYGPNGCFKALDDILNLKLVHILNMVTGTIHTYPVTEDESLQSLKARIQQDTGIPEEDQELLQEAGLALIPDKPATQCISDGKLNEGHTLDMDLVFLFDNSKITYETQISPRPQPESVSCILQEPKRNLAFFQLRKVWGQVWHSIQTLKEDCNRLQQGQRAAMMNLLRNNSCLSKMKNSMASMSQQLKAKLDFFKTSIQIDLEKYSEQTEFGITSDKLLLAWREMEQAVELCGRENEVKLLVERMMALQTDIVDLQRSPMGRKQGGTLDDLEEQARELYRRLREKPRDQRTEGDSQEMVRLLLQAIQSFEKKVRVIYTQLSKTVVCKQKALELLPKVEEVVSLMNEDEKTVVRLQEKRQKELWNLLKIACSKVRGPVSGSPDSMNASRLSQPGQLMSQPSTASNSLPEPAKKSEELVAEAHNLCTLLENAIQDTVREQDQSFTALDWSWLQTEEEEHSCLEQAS

[8] = target: T3, Inhibitor of nuclear factor kappa-B kinase subunit beta (Homo sapiens); details: at 1 µM
[9] = target: T4, Inhibitor of nuclear factor kappa-B kinase subunit epsilon (Homo sapiens) (UniProt Q14164); details: at 0.1 µM
T4 sequence (whole entry): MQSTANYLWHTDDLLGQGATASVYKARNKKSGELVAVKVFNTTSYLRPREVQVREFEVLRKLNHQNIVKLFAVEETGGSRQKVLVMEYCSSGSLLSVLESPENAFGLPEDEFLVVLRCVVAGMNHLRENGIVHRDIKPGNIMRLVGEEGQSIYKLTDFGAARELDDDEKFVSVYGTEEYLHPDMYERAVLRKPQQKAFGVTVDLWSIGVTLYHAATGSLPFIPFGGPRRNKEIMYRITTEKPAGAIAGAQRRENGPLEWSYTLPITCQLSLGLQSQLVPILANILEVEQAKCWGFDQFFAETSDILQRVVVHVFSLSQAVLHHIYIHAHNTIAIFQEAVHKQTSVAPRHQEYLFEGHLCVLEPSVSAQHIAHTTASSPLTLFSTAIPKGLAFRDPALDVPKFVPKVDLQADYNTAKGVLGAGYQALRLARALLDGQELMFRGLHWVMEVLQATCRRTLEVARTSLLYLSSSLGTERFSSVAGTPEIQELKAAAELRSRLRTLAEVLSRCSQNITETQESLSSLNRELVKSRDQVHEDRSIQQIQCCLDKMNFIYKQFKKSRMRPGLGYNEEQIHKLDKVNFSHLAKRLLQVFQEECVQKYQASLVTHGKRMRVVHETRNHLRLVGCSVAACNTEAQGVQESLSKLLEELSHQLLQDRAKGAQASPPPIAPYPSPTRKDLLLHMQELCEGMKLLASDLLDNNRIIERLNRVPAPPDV

[10] = target: T4, Inhibitor of nuclear factor kappa-B kinase subunit epsilon (Homo sapiens); details: at 1 µM
[11] = target: T5, Serine/threonine-protein kinase Nek1 (Homo sapiens) (UniProt Q96PY6); details: at 0.1 µM
T5 sequence (whole entry): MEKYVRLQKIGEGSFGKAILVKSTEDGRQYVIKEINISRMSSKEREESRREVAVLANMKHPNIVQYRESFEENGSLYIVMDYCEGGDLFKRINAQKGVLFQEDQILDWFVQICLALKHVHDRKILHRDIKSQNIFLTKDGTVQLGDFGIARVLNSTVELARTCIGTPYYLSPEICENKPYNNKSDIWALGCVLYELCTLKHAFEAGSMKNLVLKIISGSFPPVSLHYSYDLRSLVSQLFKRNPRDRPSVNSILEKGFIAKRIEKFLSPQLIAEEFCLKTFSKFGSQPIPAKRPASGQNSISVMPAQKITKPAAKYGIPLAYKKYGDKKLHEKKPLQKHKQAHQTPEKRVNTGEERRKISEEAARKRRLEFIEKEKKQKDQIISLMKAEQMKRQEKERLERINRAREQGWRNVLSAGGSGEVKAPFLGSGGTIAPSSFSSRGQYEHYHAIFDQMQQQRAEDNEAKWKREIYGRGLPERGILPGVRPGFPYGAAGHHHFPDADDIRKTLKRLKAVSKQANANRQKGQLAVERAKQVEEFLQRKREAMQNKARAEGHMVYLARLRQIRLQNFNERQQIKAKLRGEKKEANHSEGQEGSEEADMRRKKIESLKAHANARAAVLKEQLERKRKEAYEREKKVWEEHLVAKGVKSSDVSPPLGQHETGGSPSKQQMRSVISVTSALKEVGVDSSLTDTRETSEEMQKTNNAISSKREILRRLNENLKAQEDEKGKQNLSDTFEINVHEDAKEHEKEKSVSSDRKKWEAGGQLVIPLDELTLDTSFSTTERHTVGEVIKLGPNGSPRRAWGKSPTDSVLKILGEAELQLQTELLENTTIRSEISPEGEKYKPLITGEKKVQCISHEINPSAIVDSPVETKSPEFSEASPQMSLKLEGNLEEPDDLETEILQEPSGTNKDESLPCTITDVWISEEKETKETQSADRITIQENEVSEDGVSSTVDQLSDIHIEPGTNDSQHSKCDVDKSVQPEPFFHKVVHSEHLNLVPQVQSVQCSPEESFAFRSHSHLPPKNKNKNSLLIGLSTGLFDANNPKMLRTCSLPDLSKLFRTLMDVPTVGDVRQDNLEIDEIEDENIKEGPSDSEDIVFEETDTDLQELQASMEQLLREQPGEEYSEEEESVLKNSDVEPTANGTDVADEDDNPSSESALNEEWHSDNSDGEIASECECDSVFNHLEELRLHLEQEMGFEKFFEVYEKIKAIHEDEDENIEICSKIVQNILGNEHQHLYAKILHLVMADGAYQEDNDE

[12] = target: T5, Serine/threonine-protein kinase Nek1 (Homo sapiens); details: at 1 µM
[13] = target: T6, Serine/threonine-protein kinase Nek2 (Homo sapiens) (UniProt P51955); details: at 0.1 µM
T6 sequence (whole entry): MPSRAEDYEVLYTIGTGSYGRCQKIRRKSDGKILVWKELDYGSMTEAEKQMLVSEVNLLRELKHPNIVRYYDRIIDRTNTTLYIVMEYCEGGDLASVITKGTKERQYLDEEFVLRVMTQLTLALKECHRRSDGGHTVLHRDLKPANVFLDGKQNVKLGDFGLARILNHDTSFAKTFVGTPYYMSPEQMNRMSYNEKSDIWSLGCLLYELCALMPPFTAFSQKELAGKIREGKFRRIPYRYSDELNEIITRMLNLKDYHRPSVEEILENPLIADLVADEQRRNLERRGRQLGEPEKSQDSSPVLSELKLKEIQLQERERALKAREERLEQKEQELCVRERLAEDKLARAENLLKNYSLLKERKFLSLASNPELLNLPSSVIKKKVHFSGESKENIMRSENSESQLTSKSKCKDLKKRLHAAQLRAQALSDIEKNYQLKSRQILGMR

[14] = target: T6, Serine/threonine-protein kinase Nek2 (Homo sapiens); details: at 1 µM
[15] = target: Serine/threonine-protein kinase Nek6 (Homo sapiens) (UniProt Q9HC98); details: at 0.1 µM
[16] = target: Serine/threonine-protein kinase Nek6 (Homo sapiens) (UniProt Q9HC98); details: at 1 µM
[17] = target: Serine/threonine-protein kinase Nek7 (Homo sapiens) (UniProt Q8TDX7); details: at 0.1 µM
[18] = target: Serine/threonine-protein kinase Nek7 (Homo sapiens) (UniProt Q8TDX7); details: at 1 µM
[19] = target: T7, Serine/threonine-protein kinase Nek9 (Homo sapiens) (UniProt Q8TD19); details: at 0.1 µM;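 note: reported value is the mean percent inhibition of NEK9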
T7 sequence (whole entry): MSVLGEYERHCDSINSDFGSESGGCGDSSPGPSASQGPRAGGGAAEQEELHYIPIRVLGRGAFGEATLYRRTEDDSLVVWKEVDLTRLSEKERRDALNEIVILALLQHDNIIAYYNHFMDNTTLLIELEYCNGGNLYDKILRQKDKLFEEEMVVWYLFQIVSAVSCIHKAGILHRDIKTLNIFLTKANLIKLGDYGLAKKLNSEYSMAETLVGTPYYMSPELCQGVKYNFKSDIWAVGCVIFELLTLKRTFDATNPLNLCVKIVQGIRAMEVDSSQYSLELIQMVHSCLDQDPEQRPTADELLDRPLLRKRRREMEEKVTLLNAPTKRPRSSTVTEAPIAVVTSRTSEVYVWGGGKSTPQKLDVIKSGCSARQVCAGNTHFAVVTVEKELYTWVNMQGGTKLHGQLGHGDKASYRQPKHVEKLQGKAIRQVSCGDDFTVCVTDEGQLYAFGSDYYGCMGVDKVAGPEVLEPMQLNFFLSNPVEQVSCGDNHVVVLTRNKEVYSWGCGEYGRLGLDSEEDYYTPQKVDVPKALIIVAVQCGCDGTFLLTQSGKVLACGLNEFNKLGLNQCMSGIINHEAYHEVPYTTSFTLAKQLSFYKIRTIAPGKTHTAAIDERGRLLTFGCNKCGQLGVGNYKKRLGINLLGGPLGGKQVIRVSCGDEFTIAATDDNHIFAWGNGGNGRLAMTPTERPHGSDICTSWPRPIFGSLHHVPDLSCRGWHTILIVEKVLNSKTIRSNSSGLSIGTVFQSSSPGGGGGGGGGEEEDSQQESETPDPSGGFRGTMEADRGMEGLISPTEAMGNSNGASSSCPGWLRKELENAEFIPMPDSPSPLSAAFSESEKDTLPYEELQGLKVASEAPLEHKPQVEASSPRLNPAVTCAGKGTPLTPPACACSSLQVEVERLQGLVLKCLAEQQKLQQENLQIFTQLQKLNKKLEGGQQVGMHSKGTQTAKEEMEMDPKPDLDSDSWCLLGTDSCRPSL

Chain of Serine/threonine-protein kinase Nek7 (Homo sapiens) (Q8TDX7 whole entry, looked up): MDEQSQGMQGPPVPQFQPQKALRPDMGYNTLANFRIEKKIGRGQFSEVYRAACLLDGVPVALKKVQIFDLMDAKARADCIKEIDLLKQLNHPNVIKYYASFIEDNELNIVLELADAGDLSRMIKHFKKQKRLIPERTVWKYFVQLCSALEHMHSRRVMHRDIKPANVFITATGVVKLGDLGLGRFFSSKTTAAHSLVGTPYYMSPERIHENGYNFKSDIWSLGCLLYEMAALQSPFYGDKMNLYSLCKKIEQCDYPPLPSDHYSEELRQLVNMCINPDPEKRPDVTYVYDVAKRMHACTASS
Chain of Serine/threonine-protein kinase Nek6 (Homo sapiens) (Q9HC98 whole entry): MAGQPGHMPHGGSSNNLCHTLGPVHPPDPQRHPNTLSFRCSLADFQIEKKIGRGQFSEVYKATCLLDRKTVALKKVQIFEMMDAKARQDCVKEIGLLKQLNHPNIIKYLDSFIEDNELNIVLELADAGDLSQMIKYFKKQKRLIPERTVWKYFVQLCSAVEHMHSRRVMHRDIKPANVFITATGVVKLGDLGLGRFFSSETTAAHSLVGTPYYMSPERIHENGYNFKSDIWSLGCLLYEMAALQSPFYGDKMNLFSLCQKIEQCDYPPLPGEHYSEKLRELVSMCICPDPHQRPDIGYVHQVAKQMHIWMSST
Chain of Casein kinase II subunit alpha (Homo sapiens) (P68400 whole entry, looked up): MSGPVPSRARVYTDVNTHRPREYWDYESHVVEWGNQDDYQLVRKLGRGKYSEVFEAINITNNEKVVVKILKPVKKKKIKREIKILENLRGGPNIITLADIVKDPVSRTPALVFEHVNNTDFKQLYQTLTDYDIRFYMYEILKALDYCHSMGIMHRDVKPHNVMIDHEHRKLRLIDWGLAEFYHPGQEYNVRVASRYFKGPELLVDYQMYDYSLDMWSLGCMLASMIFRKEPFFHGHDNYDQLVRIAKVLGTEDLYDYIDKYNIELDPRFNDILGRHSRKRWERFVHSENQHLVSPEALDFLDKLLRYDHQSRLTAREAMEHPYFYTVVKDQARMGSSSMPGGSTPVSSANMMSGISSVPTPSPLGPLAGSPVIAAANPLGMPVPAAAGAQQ
Chain of Sphingosine kinase 1 (Homo sapiens) (Q9NYA1 whole entry): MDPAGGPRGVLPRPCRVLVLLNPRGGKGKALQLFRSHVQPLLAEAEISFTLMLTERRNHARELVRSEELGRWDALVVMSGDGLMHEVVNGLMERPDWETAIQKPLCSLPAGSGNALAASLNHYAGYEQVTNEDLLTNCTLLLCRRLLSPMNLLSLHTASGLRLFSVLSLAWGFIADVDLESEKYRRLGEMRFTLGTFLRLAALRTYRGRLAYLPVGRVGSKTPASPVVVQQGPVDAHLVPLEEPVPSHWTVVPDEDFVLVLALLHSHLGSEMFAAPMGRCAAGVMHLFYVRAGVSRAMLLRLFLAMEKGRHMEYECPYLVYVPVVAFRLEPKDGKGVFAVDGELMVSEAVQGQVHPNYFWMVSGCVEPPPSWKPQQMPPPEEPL

CS(=O)(=O)CCNCc1cc(-c2cc3c(Nc4ccc(OCc5cccc(F)c5)c(Cl)c4)ncnc3s2)cs1
inhibition [1]: 3.45%
inhibition [2]: -0.27%
inhibition [3]: 0.36%
inhibition [4]: 2.87%
inhibition [5]: 10.9%
inhibition [6]: 9.95%
inhibition [7]: 7.54%
inhibition [8]: 6.76%
inhibition [9]: 6.48%
inhibition [10]: 4.64%
inhibition [11]: 3.08%
inhibition [12]: 5.81%
inhibition [13]: 6.26%
inhibition [14]: 6.31%
inhibition [15]: 1.2%
inhibition [16]: 3.03%
inhibition [17]: 4.02%
inhibition [18]: 8.5%
inhibition [19]: 9.93%
